Laboratory results reported in the supplement of paper PMC10849652.
Targets with a hit are over-represented here; the source holds about 7,900 in all. About 0.6% of all pairs of compound and target were hits.

Key:
Assay in all cases: log2 fold change, soluble protein after heating vs DMSO (PISA); higher = thermal stabilisation; K562 cells, 10 uM, 30 min; active = over 0.2 and 3.5 SD of the protein, either way, in both replicates (recomputed)
[1] = compound: C1=CC=C(C=C1)[C@H](COC2=CC3=C(C=C2)NC(=O)N3)NC(=O)C4=CC=CN(C4=O)CC5=CC(=C(C=C5)F)F
In short: (§1)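 Quantification of soluble protein used TMTpro 16plex LC-MS/MS, with channel sums equalised. Samples were the supernatant after 21,000xg for 90 min of pooled aliquots from K562 cells (2×10^6 cells/mL) treated with 10 μM compound for 30 min, heated for 3 min over 48°C-58°C, and extracted in PBS with 0.5% NP-40 at 4°C. Values, from duplicates, describe thermal stability against control samples on a log2 fold-change scale.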

[2] = compound: CC1=C(SC2=C1C(=N[C@H](C3=NN=C(N32)C)CC(=O)N)C4=CC=C(C=C4)Cl)C
In short: as §1

[3] = compound: CC1=C2C(=CC=C1)N=C(N(C2=O)C3=CC=CC=C3C)CN4C=NC5=C(N=CN=C54)N
In short: as §1

[4] = compound: Cc1sc2c(c1C)C(c1ccc(Cl)cc1)=N[C@@H](CC(=O)OC(C)(C)C)c1nnc(C)n1-2
In short: as §1

[5] = compound: c1ccc([C@@H]2C[C@H]2NC2CCNCC2)cc1
In short: as §1

Measured: log2 fold change

GGT7 (UniProt Q9UJ14)
Chain of UniProt Q9UJ14 (Q9UJ14 whole entry, looked up): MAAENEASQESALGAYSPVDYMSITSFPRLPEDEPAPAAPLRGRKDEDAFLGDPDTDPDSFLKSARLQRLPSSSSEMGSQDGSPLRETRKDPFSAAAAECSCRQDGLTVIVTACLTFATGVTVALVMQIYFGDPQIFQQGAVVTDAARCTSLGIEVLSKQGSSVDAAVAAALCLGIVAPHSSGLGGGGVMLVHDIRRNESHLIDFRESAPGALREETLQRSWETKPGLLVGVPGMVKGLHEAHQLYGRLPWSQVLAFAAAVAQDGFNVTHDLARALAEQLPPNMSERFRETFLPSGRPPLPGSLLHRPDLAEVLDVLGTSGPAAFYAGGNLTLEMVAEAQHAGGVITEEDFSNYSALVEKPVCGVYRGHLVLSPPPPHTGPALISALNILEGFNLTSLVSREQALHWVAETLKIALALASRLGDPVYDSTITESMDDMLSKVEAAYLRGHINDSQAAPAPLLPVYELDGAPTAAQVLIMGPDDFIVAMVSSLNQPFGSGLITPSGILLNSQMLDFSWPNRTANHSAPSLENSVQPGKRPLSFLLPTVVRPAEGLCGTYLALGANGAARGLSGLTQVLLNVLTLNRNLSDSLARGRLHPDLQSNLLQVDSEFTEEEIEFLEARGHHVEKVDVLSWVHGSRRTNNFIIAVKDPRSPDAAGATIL
inactive: [1] 0.028 | [2] -0.055 | [3] -0.069 | [4] 0.026 | [5] 0.032

FUBP3 (UniProt Q96I24)
inactive: [1] 0.009 | [2] 0.002 | [3] 0.017 | [4] 0.065 | [5] 0.006

HBZ, A0A494C057
inactive: [1] -0.047

HOOK3 (UniProt Q86VS8)
Chain of UniProt Q86VS8 (Q86VS8 whole entry, looked up): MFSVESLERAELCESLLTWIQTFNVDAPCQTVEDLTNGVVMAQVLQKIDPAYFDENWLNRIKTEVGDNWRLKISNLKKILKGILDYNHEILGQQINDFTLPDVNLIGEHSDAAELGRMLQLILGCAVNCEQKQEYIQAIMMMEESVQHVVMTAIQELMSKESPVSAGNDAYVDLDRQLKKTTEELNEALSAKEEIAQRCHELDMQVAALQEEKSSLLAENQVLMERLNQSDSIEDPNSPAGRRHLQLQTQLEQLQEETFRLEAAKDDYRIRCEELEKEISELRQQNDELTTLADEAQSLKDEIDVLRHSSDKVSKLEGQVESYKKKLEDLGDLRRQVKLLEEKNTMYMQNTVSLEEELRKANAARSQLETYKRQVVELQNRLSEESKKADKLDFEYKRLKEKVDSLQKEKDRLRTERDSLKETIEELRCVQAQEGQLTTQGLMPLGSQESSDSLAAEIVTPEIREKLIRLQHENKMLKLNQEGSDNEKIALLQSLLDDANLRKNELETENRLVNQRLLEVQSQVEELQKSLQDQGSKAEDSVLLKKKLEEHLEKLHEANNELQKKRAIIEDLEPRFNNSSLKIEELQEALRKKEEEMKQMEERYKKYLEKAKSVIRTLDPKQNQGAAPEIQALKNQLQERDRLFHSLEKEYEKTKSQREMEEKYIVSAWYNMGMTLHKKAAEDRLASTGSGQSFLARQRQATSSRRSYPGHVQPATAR
inactive: [1] -0.065 | [2] -0.003 | [3] 0.018 | [4] 0 | [5] 0.024

GLIPR2 (UniProt Q9H4G4)
inactive: [1] -0.092 | [2] -0.091 | [3] -0.009 | [4] 0.028 | [5] -0.017

FUNDC1 (UniProt Q8IVP5)
inactive: [1] 0.052

GTF2E2 (UniProt P29084)
inactive: [1] -0.009 | [2] 0.043 | [3] 0.126 | [4] -0.058 | [5] 0.012

HNRNPF (UniProt P52597)
inactive: [1] -0.032 | [2] -0.049 | [3] -0.019 | [4] -0.02 | [5] -0.017

HDAC10 (UniProt Q969S8)
inactive: [1] -0.061 | [2] -0.028 | [3] 0.07 | [4] 0.12 | [5] -0.051

HADHA (UniProt P40939)
inactive: [1] -0.218 | [2] 0.254 | [3] 0.214 | [4] 0.256 | [5] -0.051

IFITM3 (UniProt Q01628)
inactive: [1] 0.038 | [2] -0.024 | [3] -0.06 | [4] 0.081 | [5] -0.014

HMOX2 (UniProt P30519)
Chain of UniProt P30519 (P30519 whole entry, looked up): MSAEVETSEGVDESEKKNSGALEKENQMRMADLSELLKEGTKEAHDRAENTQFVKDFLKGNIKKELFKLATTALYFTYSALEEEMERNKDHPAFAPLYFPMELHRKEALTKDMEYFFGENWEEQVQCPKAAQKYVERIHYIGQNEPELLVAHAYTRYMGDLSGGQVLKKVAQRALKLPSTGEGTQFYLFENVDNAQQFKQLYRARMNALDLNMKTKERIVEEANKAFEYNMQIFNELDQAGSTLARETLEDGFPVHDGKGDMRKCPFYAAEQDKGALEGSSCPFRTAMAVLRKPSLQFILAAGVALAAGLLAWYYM
inactive: [1] 0.024 | [2] 0.035 | [3] 0.169 | [4] 0.047 | [5] -0.036

GCSH (UniProt P23434)
inactive: [1] 0.029 | [2] -0.004 | [3] -0.043 | [4] 0 | [5] 0.043

GID4 (UniProt Q8IVV7)
Chain of UniProt Q8IVV7 (Q8IVV7 whole entry, looked up): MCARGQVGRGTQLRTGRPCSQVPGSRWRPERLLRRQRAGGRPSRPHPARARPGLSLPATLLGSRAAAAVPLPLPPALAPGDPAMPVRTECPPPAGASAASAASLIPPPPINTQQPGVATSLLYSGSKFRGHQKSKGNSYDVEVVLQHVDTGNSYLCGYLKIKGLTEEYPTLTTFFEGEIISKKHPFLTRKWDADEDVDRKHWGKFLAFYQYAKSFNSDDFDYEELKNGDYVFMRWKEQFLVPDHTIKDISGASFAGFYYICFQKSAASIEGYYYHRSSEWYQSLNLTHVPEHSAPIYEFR
inactive: [1] -0.012 | [2] -0.021 | [3] 0.138 | [4] 0.048 | [5] 0.009

IFNGR1 (UniProt P15260)
inactive: [1] 0.106 | [2] 0.105 | [3] 0.028 | [4] 0.046 | [5] 0.03

IFRD2 isoform 2 (UniProt Q12894)
inactive: [1] -0.013 | [2] -0.091 | [3] -0.055 | [4] 0.063 | [5] 0.061

GTF3C4 (UniProt Q9UKN8)
inactive: [1] 0.027 | [2] 0.065 | [3] 0.143 | [4] 0.02 | [5] 0.025

GLS (UniProt O94925)
inactive: [1] -0.022 | [2] 0.114 | [3] 0.138 | [4] 0.013 | [5] 0.082

HMGCR isoform 3 (UniProt P04035)
inactive: [1] -0.011 | [2] 0.034 | [3] 0.045 | [4] 0.111 | [5] 0.043

HTATIP2 isoform 3 (UniProt Q9BUP3)
inactive: [1] 0.063 | [2] 0.031 | [3] 0.059 | [4] 0.028 | [5] -0.03

GPX4 (UniProt P36969)
inactive: [1] 0.029 | [2] 0.001 | [3] 0.017 | [4] -0.064 | [5] 0.028

HEXA (UniProt P06865)
inactive: [1] 0.042 | [2] -0.004 | [3] 0.052 | [4] -0.018 | [5] 0.024

GNL3 (UniProt Q9BVP2)
inactive: [1] 0.101 | [2] 0.112 | [3] 0.164 | [4] -0.131 | [5] -0.053

HBZ (UniProt P02008)
inactive: [1] 0.047 | [2] 0.191 | [3] 0.091 | [4] -0.132 | [5] -0.009

GNPAT (UniProt O15228)
Chain of UniProt O15228 (O15228 whole entry, looked up): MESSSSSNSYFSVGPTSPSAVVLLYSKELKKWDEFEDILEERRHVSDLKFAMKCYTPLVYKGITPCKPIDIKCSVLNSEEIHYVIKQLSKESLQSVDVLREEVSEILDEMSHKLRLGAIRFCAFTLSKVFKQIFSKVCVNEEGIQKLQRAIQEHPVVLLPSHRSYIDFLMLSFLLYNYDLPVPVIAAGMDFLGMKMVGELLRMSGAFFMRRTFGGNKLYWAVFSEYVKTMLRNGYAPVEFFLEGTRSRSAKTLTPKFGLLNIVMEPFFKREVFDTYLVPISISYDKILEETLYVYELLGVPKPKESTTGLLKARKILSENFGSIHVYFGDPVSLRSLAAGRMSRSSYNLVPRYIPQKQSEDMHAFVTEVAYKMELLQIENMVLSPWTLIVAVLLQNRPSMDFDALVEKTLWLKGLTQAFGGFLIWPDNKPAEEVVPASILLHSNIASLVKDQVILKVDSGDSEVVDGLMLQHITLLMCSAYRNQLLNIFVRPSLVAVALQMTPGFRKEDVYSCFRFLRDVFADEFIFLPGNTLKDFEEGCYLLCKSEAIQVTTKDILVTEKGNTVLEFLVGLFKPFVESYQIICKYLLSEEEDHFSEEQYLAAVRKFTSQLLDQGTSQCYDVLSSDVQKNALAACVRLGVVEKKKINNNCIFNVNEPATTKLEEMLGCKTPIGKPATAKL
inactive: [1] -0.034 | [2] 0.043 | [3] 0.07 | [4] -0.01 | [5] -0.036

GALNT4 (UniProt Q8N4A0)
inactive: [1] 0.007 | [2] 0.062 | [3] 0.109 | [4] -0.033 | [5] -0.002

H1FX (UniProt Q92522)
Chain of UniProt Q92522 (Q92522 whole entry, looked up): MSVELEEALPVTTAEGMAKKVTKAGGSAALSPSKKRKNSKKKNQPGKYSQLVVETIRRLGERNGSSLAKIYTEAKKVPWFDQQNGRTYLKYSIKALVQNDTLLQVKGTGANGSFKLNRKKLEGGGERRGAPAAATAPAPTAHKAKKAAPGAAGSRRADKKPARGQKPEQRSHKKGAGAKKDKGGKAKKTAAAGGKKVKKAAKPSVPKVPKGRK
inactive: [1] 0.088 | [2] -0.146 | [3] -0.21 | [4] 0.135 | [5] -0.005

HNRNPH2 (UniProt P55795)
inactive: [1] -0.096 | [2] -0.037 | [3] 0.097 | [4] -0.035 | [5] -0.003

HNRNPUL2 (UniProt Q1KMD3)
inactive: [1] 0.054 | [2] -0.05 | [3] -0.041 | [4] 0.105 | [5] 0.04

GTF2H3 (UniProt Q13889)
Chain of UniProt Q13889 (Q13889 whole entry, looked up): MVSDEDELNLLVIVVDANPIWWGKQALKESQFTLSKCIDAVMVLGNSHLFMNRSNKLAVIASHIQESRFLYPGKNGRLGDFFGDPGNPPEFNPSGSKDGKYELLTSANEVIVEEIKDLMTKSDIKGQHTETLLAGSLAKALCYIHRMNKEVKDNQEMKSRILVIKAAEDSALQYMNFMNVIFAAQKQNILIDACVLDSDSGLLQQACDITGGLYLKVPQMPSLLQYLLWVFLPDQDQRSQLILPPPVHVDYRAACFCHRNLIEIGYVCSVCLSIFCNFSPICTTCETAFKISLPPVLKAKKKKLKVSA
inactive: [1] 0.062 | [2] 0.065 | [3] 0.099 | [4] 0.048 | [5] 0.017

GOLPH3 (UniProt Q9H4A6)
inactive: [1] -0.035 | [2] 0.06 | [3] 0.04 | [4] -0.077 | [5] -0.021

HSPA2 (UniProt P54652)
inactive: [1] 0.003

GALK1 isoform 2 (UniProt P51570)
Chain of UniProt P51570 (P51570 whole entry, looked up): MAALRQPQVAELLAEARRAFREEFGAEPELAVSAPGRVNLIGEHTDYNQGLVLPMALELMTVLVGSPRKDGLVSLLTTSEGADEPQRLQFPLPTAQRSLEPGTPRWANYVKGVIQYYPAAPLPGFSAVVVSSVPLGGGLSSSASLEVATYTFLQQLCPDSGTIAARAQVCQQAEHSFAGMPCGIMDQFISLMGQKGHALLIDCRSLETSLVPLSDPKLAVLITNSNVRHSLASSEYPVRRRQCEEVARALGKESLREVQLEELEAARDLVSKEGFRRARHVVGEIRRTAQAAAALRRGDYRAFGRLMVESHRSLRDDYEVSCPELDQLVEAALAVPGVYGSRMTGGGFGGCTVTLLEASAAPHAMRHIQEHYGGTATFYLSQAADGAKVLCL
inactive: [1] -0.02 | [2] 0.016 | [3] -0.065 | [4] -0.024 | [5] -0.007

FNTA (UniProt P49354)
inactive: [1] -0.009 | [2] -0.024 | [3] 0.02 | [4] 0.04 | [5] -0.009

HIST2H2BF isoform 2 (UniProt Q5QNW6)
inactive: [1] 0.148 | [2] -0.273 | [3] -0.29 | [4] -0.082 | [5] 0.125

HSD17B12 (UniProt Q53GQ0)
inactive: [1] 0.013 | [2] 0.061 | [3] 0.066 | [4] 0.042 | [5] -0.008

FKBP3 (UniProt Q00688)
inactive: [1] 0.014 | [2] 0.003 | [3] 0.01 | [4] 0.011 | [5] -0.016

HRAS (UniProt P01112)
inactive: [1] 0.015 | [2] 0.116 | [3] -0.03 | [4] 0.016 | [5] 0.138

GTF3C5 isoform 3 (UniProt Q9Y5Q8)
inactive: [1] -0.097 | [2] -0.082 | [3] 0.103 | [4] 0.049 | [5] -0.159

GATD1 (UniProt Q8NB37)
inactive: [1] -0.038 | [2] 0.043 | [3] 0.019 | [4] 0.019 | [5] 0.007

HSPA8 (UniProt E9PN89)
inactive: [1] 0 | [2] 0.094 | [3] 0.123 | [4] 0.133 | [5] 0.104

ICAM1 (UniProt P05362)
inactive: [1] -0.005 | [2] 0.021 | [3] 0.049 | [4] 0.012 | [5] 0.031

GCC2 (UniProt Q8IWJ2)
inactive: [1] -0.027 | [2] -0.116 | [3] 0.004 | [4] 0.066 | [5] -0.059

GYG1 (UniProt P46976)
inactive: [1] 0.02 | [2] -0.077 | [3] -0.046 | [4] -0.008 | [5] -0.019

FNTB (UniProt P49356)
Chain of UniProt P49356 (P49356 whole entry, looked up): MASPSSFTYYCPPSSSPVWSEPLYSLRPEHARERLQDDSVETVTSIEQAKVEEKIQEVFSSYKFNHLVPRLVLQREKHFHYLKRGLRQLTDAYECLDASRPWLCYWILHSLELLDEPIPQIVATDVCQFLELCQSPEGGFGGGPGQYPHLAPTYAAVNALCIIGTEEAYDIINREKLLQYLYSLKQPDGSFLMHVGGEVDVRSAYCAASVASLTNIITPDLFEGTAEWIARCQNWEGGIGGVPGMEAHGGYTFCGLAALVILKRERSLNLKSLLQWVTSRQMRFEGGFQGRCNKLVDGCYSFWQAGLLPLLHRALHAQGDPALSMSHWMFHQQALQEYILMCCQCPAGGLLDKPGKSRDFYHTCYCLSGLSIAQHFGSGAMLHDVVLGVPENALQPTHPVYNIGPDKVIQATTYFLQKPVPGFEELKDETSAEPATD
inactive: [1] -0.034 | [2] 0.401 | [3] -0.017 | [4] 0.269 | [5] -0.044

GSTM4 (UniProt Q03013)
Chain of UniProt Q03013 (Q03013 whole entry, looked up): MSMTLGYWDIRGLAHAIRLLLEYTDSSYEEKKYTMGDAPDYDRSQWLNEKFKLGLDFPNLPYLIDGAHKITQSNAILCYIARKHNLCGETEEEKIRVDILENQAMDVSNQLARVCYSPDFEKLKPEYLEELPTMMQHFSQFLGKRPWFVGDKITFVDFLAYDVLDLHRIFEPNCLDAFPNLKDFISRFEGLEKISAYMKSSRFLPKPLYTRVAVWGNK
inactive: [1] 0.064 | [2] 0.063 | [3] -0.114 | [4] -0.027 | [5] 0.03

HEXB (UniProt P07686)
inactive: [1] 0.028 | [2] 0.005 | [3] 0.064 | [4] -0.008 | [5] 0.016

GPKOW (UniProt Q92917)
Chain of UniProt Q92917 (Q92917 whole entry, looked up): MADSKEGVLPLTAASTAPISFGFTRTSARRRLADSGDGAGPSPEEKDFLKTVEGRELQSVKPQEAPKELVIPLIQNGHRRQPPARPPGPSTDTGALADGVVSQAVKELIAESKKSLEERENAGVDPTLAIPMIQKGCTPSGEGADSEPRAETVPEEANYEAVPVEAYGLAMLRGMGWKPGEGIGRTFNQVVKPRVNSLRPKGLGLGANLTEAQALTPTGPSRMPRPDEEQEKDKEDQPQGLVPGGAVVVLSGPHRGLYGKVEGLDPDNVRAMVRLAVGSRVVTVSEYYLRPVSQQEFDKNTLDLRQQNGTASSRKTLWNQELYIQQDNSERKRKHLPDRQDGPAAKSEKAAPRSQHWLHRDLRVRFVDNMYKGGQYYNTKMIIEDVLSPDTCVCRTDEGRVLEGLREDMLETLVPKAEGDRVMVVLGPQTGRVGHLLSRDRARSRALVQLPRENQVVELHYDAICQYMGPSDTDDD
inactive: [1] -0.133 | [2] 0.078 | [3] 0.076 | [4] 0 | [5] -0.015

HMGN2 (UniProt P05204)
inactive: [1] -0.099 | [2] -0.056 | [3] -0.033 | [4] 0.021 | [5] 0.07

HEATR5B (UniProt Q9P2D3)
inactive: [1] -0.029 | [2] -0.015 | [3] 0.052 | [4] -0.071 | [5] 0.016

GTF2B (UniProt Q00403)
inactive: [1] -0.036 | [2] 0.007 | [3] 0.154 | [4] 0.017 | [5] -0.002

GGA2 (UniProt Q9UJY4)
inactive: [1] -0.023 | [2] 0.014 | [3] -0.035 | [4] 0.041 | [5] -0.047

FKBP7 (UniProt Q9Y680)
inactive: [1] -0.027 | [2] 0.005 | [3] 0.091 | [4] 0.009 | [5] 0.102

FOXK1 (UniProt P85037)
inactive: [1] 0.104 | [2] -0.042 | [3] 0.253 | [4] -0.402 | [5] 0.049

H2AZ1 (UniProt P0C0S5)
Chain of UniProt P0C0S5 (P0C0S5 whole entry, looked up): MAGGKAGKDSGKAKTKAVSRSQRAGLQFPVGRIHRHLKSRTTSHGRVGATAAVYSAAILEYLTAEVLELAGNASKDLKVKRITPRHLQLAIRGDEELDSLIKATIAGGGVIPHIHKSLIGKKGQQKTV
inactive: [1] 0.12 | [2] -0.153 | [3] -0.247 | [4] -0.021 | [5] 0.123
